tim10-1 inh: growth inhibitors of tim10-1 mutant yeast | S. cerevisiae tim10-1 ts strain growth, BacTiter-Glo, 24 h | inhibition, % at 20 µM | 2.2% of 330,000 active;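 active means inhibition of at least 40%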;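 further: mutant grown at 25 °C; 0% = DMSO wells with yeast and 100% = wells holding no yeast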
PfHsp90 set2: reduces growth (ATP signal) of yeast expressing P. falciparum Hsp90. S. cerevisiae expressing PfHsp90, BacTiter-Glo ATP, 48 h; yeast lacking PDR1 and PDR3 efflux regulators. inhibition, % at 9.4 µM. 0.32% of 310,000 active;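 active means every replicate shows inhibition above about 80%, whatever the replicate mean, limit read from the data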;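 further: 0% = DMSO neutral controls and 100% = 20 µM radicicol positive controls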
NALP1 yeast inh: blocks the NALP1 inflammasome reconstituted in yeast. S. cerevisiae NALP1/ASC/caspase-1 growth, X-gal OD620, 72 h. inhibition, % at 10 µM. 0.61% of 280,000 active; in the data active means inhibition mostly above about 24%, no sharp cut-off; inactive means mostly below about 32%
SKKanGAS inh: inhibitors of SKKanGAS S. pyogenes growth in kanamycin (SK-promoter or general growth effect); BacTiter-Glo, 6 h; inhibition, % at 7.5 µM; 1.3% of 300,000 active;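 active means mean replicate score, as percent of positive control median, at least 50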;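 further: strain carries kanamycin resistance gene driven by streptokinase promoter and grows in 40 µg/ml kanamycin; loss of luminescence reflects streptokinase promoter inhibition or plain growth inhibition; 0% = median of DMSO wells and 100% = positive control at its reference dose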
TIM10 inh: growth inhibitors of TIM10 yeast strain | S. cerevisiae TIM10 strain growth, BacTiter-Glo luminescence, 24 h | inhibition, % at 10 µM | 1.4% of 330,000 active;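 active means inhibition of 40% or more at the single tested concentration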;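 further: wild-type TIM10 isogenic control strain grown at permissive 25 °C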
tim23-1 inh: growth inhibitors of tim23-1 mutant yeast; S. cerevisiae tim23-1 growth, BacTiter-Glo luminescence, 24 h; inhibition, % at 20 µM; 1.3% of 330,000 active;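 active means growth inhibition of the mutant yeast at or above 50%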;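 further: temperature-sensitive mutant grown at 25 °C; plate controls were DMSO-treated mutant yeast for no effect and medium wells lacking yeast for full effect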
The depositor's hits bear a star; · = not tested or not shown. This is a sample that favours compounds with a hit; in the whole collection about 4.8% have one here.

SMILES | tim10-1 inh | PfHsp90 set2 | NALP1 yeast inh | SKKanGAS inh | TIM10 inh | tim23-1 inh
Cc1cccc(Nc2cc(C)c3c(O)cccc3n2)c1C | 7 | 0 | 60* | -3 | 10 | 9
O=C(OCc1ccccc1)c1ccc(NCc2cc(O)ccc2O)cc1 | · | 108* | · | · | · | ·
CC(/C=C1\SC(=S)N(NS(=O)(=O)c2ccccc2)C1=O)=C\c1ccccc1 | 2 | -24 | 11 | 57* | 3 | 41
COc1ccccc1N1CCN(C(=O)C2CC2)CC1 | -12 | · | · | 6 | -13 | 26
CC(C)N1CCc2[nH]c(=S)[nH]c(=O)c2C1 | -13 | 33 | 18 | -2 | 0 | -4
COc1ccc2oc(C(=O)N(C)CCOc3ccccc3)c(C)c2c1 | 16 | 13 | 13 | -10 | 0 | 32
CCOC(=O)c1c(C)oc2c1c(C(c1cccnc1)N1CCOCC1)c(O)c1ccccc12 (stereo not drawn) | 18 | 91* | 10 | 4 | 25 | 35
COc1cccc2c1OCC([C@@H]1C[C@H]3CN(Cc4cccc(Cl)c4)C(=O)[C@]34CCCN14)=C2 | 9 | -9 | 16 | 5 | -1 | 21
Fc1ccc2nc(Nc3nc4cc5c(cc4s3)OCO5)sc2c1 | 5 | -4 | 22 | 60* | 25 | 13
Fc1ccccc1N1CCN(CC2CCCCC2)CC1 | -12 | -8 | 38 | 3 | -24 | -36
O=C1C=CC(=Nc2ccc(F)cc2)O1 | · | 119* | · | · | · | ·
Cc1ccc(N/N=C2\CS(=O)(=O)N(C)c3ccsc32)cc1 | 30 | -18 | 26 | 101* | -4 | 44
COc1ccc(C(=O)Nc2cc(C)nn2-c2nc3ccccc3[nH]2)c(OC)c1 | 0 | 22 | 12 | 36 | 25 | 23
Cc1ccc(/C=C/C2=NN(Cc3ccc(Cl)c(Cl)c3)C(=O)CC2)cc1 | 13 | · | -24 | 54* | -17 | -1
Cn1cc(Br)c(C(=O)Nc2nccs2)n1 | 13 | 11 | 24 | -4 | -8 | 1
COc1ccc(CC(=O)NNC(=O)c2cccs2)cc1 | 0 | -5 | 12 | 3 | -7 | 11
CC(=O)Oc1ccc2occ(-c3ccccc3)c2c1 | 24 | -11 | 10 | 6 | 17 | 27
CCOc1ccc2nc(N3C(=O)/C(=C/c4ccc(Cl)cc4)NC3=S)sc2c1 | · | -2 | 21 | 96* | · | ·
Nc1ncnc(Nc2ccccc2Cl)n1 | -14 | 1 | 10 | -2 | 9 | -15
Cc1ccn2c(Nc3ccccc3)c(-c3ccccn3)nc2c1 | -16 | 3 | -9 | 76* | 19 | -21
COc1cc(C2NC(=O)NC(C)=C2C(=O)OCC2CCCCC2)cc(Cl)c1O (stereo not drawn) | -3 | -9 | 11 | 5 | -3 | 5
Cc1cc(Cl)ccc1OCCNC(=S)NC(=O)c1cccnc1 | 1 | 18 | 10 | -5 | -9 | -12
CN1c2ccccc2Sc2cc(N)ccc21 | 8 | -2 | 52* | -1 | -5 | 34
COc1ccccc1C(=O)Nc1nc2ccc(S(C)(=O)=O)cc2s1 | 33 | -7 | -29 | -8 | 10 | -8
COc1ccc(Cc2nc3ccc(C(=O)N4CCOCC4)cc3o2)cc1 | -2 | -10 | 13 | -12 | 16 | 16
SMILES | tim10-1 inh | PfHsp90 set2 | NALP1 yeast inh | SKKanGAS inh | TIM10 inh | tim23-1 inh
O=C(Nc1cc(Br)c(O)c(Br)c1)c1cccc(NC(=O)c2ccco2)c1 | -21 | -6 | 16 | 22 | -14 | -5
CC(C)=CCC12Oc3cc(O)ccc3C1(O)Oc1cc(O)c([C@H]3C=C(C)CC(c4ccc(O)cc4O)[C@H]3C(=O)c3ccc(O)cc3O)c(O)c1C2=O (stereo partly drawn) | 25 | · | · | 111* | 1 | 23
CC(OC(=O)Cc1n[nH]c(=O)c2ccccc12)C(=O)Nc1ccc(Cl)cn1 (stereo not drawn) | 10 | 11 | 9 | 68* | -6 | 32
O=C1/C(=C\c2cccc(O)c2O)SC(=S)N1Cc1ccccc1 | -50 | 108* | -7 | 93* | 6 | 39
c1cc(CNC23CC4CC(CC(C4)C2)C3)ccn1 | -16 | · | 27* | -1 | -5 | -27
COc1ccc(NC(=O)c2c[nH]n3c(=O)cc(C4CCN(C(=O)OC(C)(C)C)CC4)nc23)cc1Cl | 8 | -5 | 12 | 52* | 5 | 13
CN(C)c1ccc(C(=O)Nc2nnc(-c3ccc(Cl)cc3)o2)cc1 | 3 | -67 | 42 | 91* | 17 | 7
CC1CCN(c2ccccc2NC(=O)c2ccc([N+](=O)[O-])o2)CC1 | 16 | -10 | 3 | -9 | -6 | -13
Cc1cccn2c(Nc3ccccc3)c(-c3ccccn3)nc12 | -8 | -26 | 2 | 68* | 4 | -37
CC(=O)Nc1ccc(NC2=C/C(=N/S(=O)(=O)c3cccs3)c3ccccc3C2=O)cc1 | 19 | -12 | 10 | 4 | 17 | 40
CN(C)c1ccc(C2N(c3ccc(F)cc3)C(=O)C3CCCN32)cc1 (stereo not drawn) | -9 | · | -3 | -1 | 12 | 7
COc1ccc(NC(=O)C2CC(c3c(F)cccc3Cl)=NO2)cc1OC (stereo not drawn) | 0 | 9 | 0 | 2 | -8 | 9
COc1ccc(N2CCN(c3ncnc4scc(-c5ccc(F)cc5)c34)CC2)cc1 | 13 | -20 | 20 | -6 | 12 | 6
Cn1c(C(=O)NCc2ccco2)cc2c(=O)[nH]c3ccccc3c21 | 16 | · | 12 | 3 | 19 | 6
CC(C)=CCc1c([C@@H]2CCc3ccc(O)cc3O2)cc2c(c1O)OC(C)(C)C=C2 | 22 | · | · | 26 | 11 | 30
CC(=O)CC(=O)Nc1ccc(Cl)cn1 | 14 | 9 | 15 | 1 | 12 | 25
O=C(Nc1nnc(-c2ccco2)o1)c1ccc(Cl)cc1 | 31 | -9 | -4 | 87* | 26 | 29
CCN(CCN(C)C)C(=O)Cn1ncc2c1-c1cc(C)ccc1OC2 | 1 | · | 41* | -2 | -3 | 7
CCC(c1nnnn1CCOC)N(Cc1cc2cc(C)c(C)cc2[nH]c1=O)CC1CCCO1 (stereo not drawn) | 12 | · | -18 | 0 | 7 | 4
O=C1C2ON(c3ccccc3)C(c3ccccc3F)C2C(=O)N1c1ccccc1 (stereo not drawn) | 19 | -21 | 32 | 4 | 2 | 15
Cc1nn(Cc2ccccc2)c2c1C(c1ccc(Cl)cc1)C(C#N)=C(N)O2 (stereo not drawn) | 28 | 10 | -1 | 0 | 21 | 12
CC(C)C[C@@H](COc1ccccc1)N1CCN(Cc2ccccc2)CCC1=O | 33 | 1 | 4 | -4 | -9 | -4
COc1cccc(-c2cn(-c3cccc(C(F)(F)F)c3)c(=S)[nH]2)c1 | · | 12 | 2 | 17 | · | ·
O=C(NNS(=O)(=O)c1ccccc1)C1CC(c2cccnc2)=NO1 (stereo not drawn) | 5 | -17 | 6 | 22 | 10 | 34

High-throughput results as filed in PubChem BioAssay.
